Source: PubChem BioAssay (NCATS)
Results filed as inconclusive are left out. Entries that show only a call come without a potency. Calls of active or inactive are those of the source. Unless noted, calls follow the shape of the dose curve; as a rule, active = well fitted curve in the direction sought with a large enough effect; inconclusive = small, poorly fitted or top-dose-only effect, or another doubt; inactive = no such curve, though single readings can be large; an effect the other way counts as inactive or inconclusive.

Columns and labels:
[1] = target: Ubiquitin carboxyl-terminal hydrolase 2 (Homo sapiens) (UniProt O75604); assay: qHTS Validation Assay for Inhibitors of Ubiquitin-specific Protease USP2a Using CHOP2 as the Reporter (AID 463106)
Outline: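 10nM USP2 core + cpd, 30min RT; add 25nM Ub-CHOP2/25nM substrate; 60min RT; FI 485/531nm. Buffer Tris pH 8.0, CaCl2, BME, CHAPS. Norm. to NEM = 100% inhibition; time-zero read flags fluorescent artifacts.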

[2] = target: DNA polymerase III PolC-type (Bacillus subtilis (strain 168)) (UniProt P13267); assay: qHTS Validation Assay for the Inhibitors of DNA Replication in Gram-Positive Bacteria (AID 485295);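 also: PicoGreen fluorescence of double-stranded DNA made on primed circular M13 template; series mostly up to about 57 µM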
Outline: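 Reconstituted B. subtilis Pol III holoenzyme (PolC, beta clamp, SSB, primase) preincubated with compound, then M13Gori single-stranded circular template with dNTPs/NTPs added; room temperature reaction. Stopped with EDTA/PicoGreen; dsDNA fluorescence read, EDTA as full-inhibition control.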

[3] = target: Tumor susceptibility gene 101 protein (Homo sapiens) (UniProt Q99816); assay: qHTS Validation Assay for Iinhibitors of HIV-1 Budding by Blocking the Interaction of PTAP/TSG101 (AID 485342; calls by dose curve)
Outline: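 Tsg101 binding domain (10 uM) with FITC-labeled PTAP peptide (50 nM) in HEPES pH 7.5 buffer, 20 min at r.t. with compounds. Binding measured by fluorescence polarization.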

[4] = target: Beta-2 adrenergic receptor (Homo sapiens) (UniProt P07550); assay: qHTS validation assay of beta-arrestin-biased ligands of beta2-adrenergic receptor (AID 485366)
Outline: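 Tango cells expressing recombinant beta2-AR and beta-arrestin with tTA-driven luciferase, in DMEM with 1% FBS. Compounds were titrated up to 46 microM for 18 hr at 37 degrees C. Luminescence was read 15 min after substrate; curves were fitted and class-assigned.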

[5] = target: ATP-dependent 6-phosphofructokinase (Trypanosoma brucei brucei) (UniProt O15648); assay: qHTS Validation Assay to Find Inhibitors of T. brucei phosphofructokinase (AID 485368); conditions: outcome: dose series up to 57.5 µM
Outline: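 Activity was read as ADP production by luminescence (ADP-Glo) after 45 min at room temperature. The enzyme was 1.25nM PFK in 0.1M TEA pH 8.0 with 0.5 mM F6P, 0.1mM ATP and 5 mM MgCl2. Compounds were titrated up to 57 uM and % activity normalized to no-enzyme and full-enzyme controls.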

[6] = target: Thioredoxin reductase 1, cytoplasmic (Rattus norvegicus) (UniProt O89049); assay: qHTS Assay for Substrates of Mammalian Selenoprotein Thioredoxin Reductase 1 (TrxR1) (AID 488772);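 also: NADPH fluorescence in the first read after selenite addition and not the 8 min delta; series mostly up to about 57 µM; a drop in NADPH fluorescence below the no-compound background marks a TrxR1 substrate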
Outline: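 Quantitative HTS in Tris-HCl buffer at pH 7.5 with EDTA and Tween-20, using rat TrxR1, 400 uM NADPH and 400 uM selenite (final). A fall in initial NADPH fluorescence relative to background marked substrate behaviour.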

[7] = target: Thioredoxin reductase 1, cytoplasmic (Rattus norvegicus) (UniProt O89049); assay: qHTS Assay for Inhibitors of Mammalian Selenoprotein Thioredoxin Reductase 1 (TrxR1) (AID 488773);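 also: drop in NADPH fluorescence over an 8 min run after selenite addition; series mostly up to about 57 µM; nearly all actives have a fitted effect of over 40% in size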
Outline: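 Steps: enzyme (90 nM) plus NADPH (400 uM final), 5 min at ~22 deg C; compound added, 15 min; selenite (400 uM final) added; fluorescence followed for 8 min. Concentration-response curves derived from the normalized delta values.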

[8] = target: Flap endonuclease 1 (Homo sapiens) (UniProt P39748); assay: qHTS Validation Assay for the Inhibitors of Human Flap endonuclease 1 (FEN1) (AID 488816)
Outline: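 Readings taken at 0 and 15 min after starting the reaction with 50 nM (final) substrate supplied the signal. Compounds had first sat with 10 nM FEN1 reagent for 15 min at room temperature. Values come from Hill-equation concentration-response fits.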

[9] = target: M-phase phosphoprotein 8 (Homo sapiens) (UniProt Q99549); assay: qHTS Validation Assay for Inhibitors for MPP8 Chromodomain Interactions with Methylated Histone Tails (AID 488949); also: top concentration of the series differs between compounds; nearly all actives have a fitted effect of over 55% in size
Outline: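 MPP8 (50 nM) was pre-bound to 50 nM biotinylated H3(1-18)K9me3 peptide in PBS pH 7.4 with 0.01% Tween-20. Compounds were then added for 30 min at room temperature, and complex disruption was read by AlphaScreen with streptavidin donor and nickel-chelate acceptor beads.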

[10] = target: Chromobox protein homolog 1 (Homo sapiens) (UniProt P83916); assay: qHTS Validation Assay for Inhibitors of HP1-beta Chromodomain Interactions with Methylated Histone Tails (AID 488953);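 also: loss of AlphaScreen luminescence from HP1-beta binding biotinylated H3K9me3 peptide; series mostly up to about 110 µM; nearly all actives have a fitted effect of over 50% in size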
Outline: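 HP1-beta (50 nM) preformed 30 min with biotinylated H3(1-18)K9me3 peptide (50 nM) in PBS pH 7.4, 0.01% Tween-20. Compounds added for 30 min at room temperature. Complex disruption read by AlphaScreen with streptavidin donor/nickel chelate acceptor beads (10 ug/mL each).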

[11] = target: Methanococcus maripaludis chaperonin (MmCpn) (UniProt Q6LX38); assay: High-Throughput Screening for Modulators of Cytosolic Chaperonin Activity: MmCpn Primary Screen (AID 488978);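 also: 50 nM MmCpn enzyme hydrolysing 30 µM ATP at 37 °C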
Outline: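 MmCpn at 50 nM final was preincubated 5 min at RT with compound. ATP was then added at 30 uM final for 10 min at 37 C. ADP formed was detected by Transcreener HTRF (665/590 nm).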

[12] = target: Thyrotropin receptor (Homo sapiens) (UniProt P16473); assay: qHTS Assay for Antagonists of the Thyroid Stimulating Hormone Receptor (AID 488980); also: series mostly up to about 58 µM
Outline: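 TSHR-transfected HEK293 cells (2000/well) in HEPES-buffered HBSS with 70 uM RO 20-1724 were stimulated with 4 nM TSH (EC80, final) in the presence of compound. cAMP was measured by HTRF competition after lysis and 30 min at RT.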

[13] = target: D(1A) dopamine receptor (Homo sapiens) (UniProt P21728); assay: HTS Assay for Allosteric Agonists of the Human D1 Dopamine Receptor: Primary Screen for Agonists (AID 488981); also: potency is read from the fitted curve at half-maximal effect
Outline: (§1)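 Calcium flux in an inducible, force-coupled HEK293 Trex D1 line (overnight at 30 C): agonist mode is the 180 s kinetic read after compound; potentiator mode is the following 180 s read after dopamine at EC20.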

[14] = target: D(1A) dopamine receptor (Homo sapiens) (UniProt P21728); assay: HTS Assay for Allosteric Agonists of the Human D1 Dopamine Receptor: Primary Screen for Potentiators (AID 488982)
Outline: as §1

[15] = target: D(1A) dopamine receptor (Homo sapiens) (UniProt P21728); assay: HTS Assay for Allosteric Agonists of the Human D1 Dopamine Receptor: Primary Screen for Antagonists (AID 488983);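 also: calcium flux response to an EC80 dopamine challenge measured with no-wash dye; nearly all actives have a fitted effect of over 65% in size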; also: potency is read from the fitted curve at half-maximal effect
Outline: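 Tetracycline-induced HEK293 T-REx D1 line, force-coupled to calcium flux, read with no-wash calcium dye. Compound added after 10 s baseline, read 180 s for agonism, then EC80 dopamine added and read a further 180 s.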

[16] = target: ATP-dependent 6-phosphofructokinase (Trypanosoma brucei brucei) (UniProt O15648); assay: qHTS Assay to Find Inhibitors of T. brucei phosphofructokinase: hit validation (AID 492961);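 also: luminescence reports ADP formed as PFK phosphorylates fructose-6-phosphate with ATP; series mostly up to about 51 µM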
Outline: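 ADP-Glo luminescence read-out of ADP formed by 1.25 nM PFK from 0.1 mM ATP and 0.5 mM F6P (TEA pH 8.0, 45 min, RT). Compounds titrated; activity normalized to no-enzyme and full-enzyme controls.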

[17] = Validation screen for small molecules that induce genotoxicity in human embryonic kidney (HEK293T) cells expressing luciferase-tagged ELG1 (AID 493106)
Outline: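 HEK293T cells expressing luciferase-tagged ELG1, 2,000 cells/well, exposed to compound 16 hr at 37 °C, 5% CO2. Luciferase read after ONE-Glo, 30 min at room temperature; increased signal indicates genetic stress.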

[18] = Cytometry Cell-Based qHTS for Inhibitors of the mTORC1 Signaling Pathway in MEF cells (AID 2668);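 also: Tsc2-/- p53-/- mouse embryonic fibroblasts stably re-expressing wild-type Tsc2; percent cells positive for phospho-rpS6 Ser235/236 relative to propidium iodide stain; series mostly up to about 38 µM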
Outline: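 MEFs (Tsc2-/-, p53-/- stably expressing WT Tsc2) treated 24 h at 37 degree Celsius, fixed, stained with Alexa-488 anti-phospho-rpS6 Ser235/236 and propidium iodide; Acumen laser scanning. Reported as % positive cells, phospho-S6 normalized to PI.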

[19] = Validation screen for small molecules that induce DNA re-replication in MCF 10A normal breast cells (AID 463097); also: nearly all actives have a fitted effect of over 60% in size
Outline: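 MCF 10A cells exposed to compound 48 hr at 37 C, 5% CO2, then Hoechst-stained 40 min. Laser-scanning imaging of nuclear DNA content (405 nm ex, 500-530 nm em); re-replication scored as rise in nuclei with elevated fluorescence intensity.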

[20] = target: Transient receptor potential cation channel subfamily V member 1 (Homo sapiens) (UniProt Q8NER1); assay: HTS Assay for Compounds that Act as Enhancers of the Vanilloid Receptor 1 (AID 488979)
Outline: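 Calcium influx kinetics via Fluo-8 (480/520 nm) in TRPV1-expressing cells, 2000/well cultured overnight at 35.5C. Compound-alone read 3 min (agonist phase), followed by EC20 capsaicin challenge for 2 min (enhancer phase).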

Chain of Thioredoxin reductase 1, cytoplasmic (Rattus norvegicus) (O89049 whole entry, looked up): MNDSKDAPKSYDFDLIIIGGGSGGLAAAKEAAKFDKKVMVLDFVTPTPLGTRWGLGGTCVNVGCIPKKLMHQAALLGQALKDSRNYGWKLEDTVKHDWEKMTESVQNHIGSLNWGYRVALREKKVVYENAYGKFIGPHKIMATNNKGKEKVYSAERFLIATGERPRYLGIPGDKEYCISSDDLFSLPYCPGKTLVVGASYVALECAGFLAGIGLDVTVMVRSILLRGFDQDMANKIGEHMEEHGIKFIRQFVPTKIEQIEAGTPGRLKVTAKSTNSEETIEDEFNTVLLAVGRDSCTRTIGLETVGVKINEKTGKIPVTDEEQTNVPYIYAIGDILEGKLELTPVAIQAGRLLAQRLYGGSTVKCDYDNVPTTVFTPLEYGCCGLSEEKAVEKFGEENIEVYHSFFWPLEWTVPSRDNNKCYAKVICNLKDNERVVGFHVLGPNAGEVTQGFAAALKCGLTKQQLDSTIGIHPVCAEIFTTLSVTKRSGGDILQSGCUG
Chain of D(1A) dopamine receptor (Homo sapiens) (P21728 whole entry, looked up): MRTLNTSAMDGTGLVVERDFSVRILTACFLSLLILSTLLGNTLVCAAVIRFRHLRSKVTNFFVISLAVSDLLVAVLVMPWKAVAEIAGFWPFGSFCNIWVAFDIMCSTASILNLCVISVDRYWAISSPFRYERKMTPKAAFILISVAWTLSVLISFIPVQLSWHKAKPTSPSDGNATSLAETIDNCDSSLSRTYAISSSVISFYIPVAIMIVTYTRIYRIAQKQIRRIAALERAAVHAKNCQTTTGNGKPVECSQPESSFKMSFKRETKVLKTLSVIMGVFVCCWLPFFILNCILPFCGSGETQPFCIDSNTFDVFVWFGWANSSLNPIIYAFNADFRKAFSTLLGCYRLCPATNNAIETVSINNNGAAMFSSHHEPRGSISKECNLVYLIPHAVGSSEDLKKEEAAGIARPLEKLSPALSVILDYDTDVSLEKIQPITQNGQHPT
Chain of ATP-dependent 6-phosphofructokinase (Trypanosoma brucei brucei) (O15648 whole entry, looked up): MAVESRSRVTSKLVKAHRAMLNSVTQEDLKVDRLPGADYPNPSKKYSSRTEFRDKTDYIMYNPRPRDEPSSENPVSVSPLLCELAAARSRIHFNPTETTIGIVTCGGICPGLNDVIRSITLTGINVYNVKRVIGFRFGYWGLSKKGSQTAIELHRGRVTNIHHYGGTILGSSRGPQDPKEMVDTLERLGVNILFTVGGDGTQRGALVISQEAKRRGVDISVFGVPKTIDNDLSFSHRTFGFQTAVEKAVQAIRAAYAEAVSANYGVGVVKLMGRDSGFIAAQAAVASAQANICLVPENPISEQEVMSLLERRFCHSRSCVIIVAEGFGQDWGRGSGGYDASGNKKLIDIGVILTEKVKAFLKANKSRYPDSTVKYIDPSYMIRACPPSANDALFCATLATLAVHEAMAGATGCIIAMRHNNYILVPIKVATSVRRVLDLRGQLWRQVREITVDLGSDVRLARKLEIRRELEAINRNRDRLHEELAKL
Chain of M-phase phosphoprotein 8 (Homo sapiens) (Q99549 whole entry, looked up): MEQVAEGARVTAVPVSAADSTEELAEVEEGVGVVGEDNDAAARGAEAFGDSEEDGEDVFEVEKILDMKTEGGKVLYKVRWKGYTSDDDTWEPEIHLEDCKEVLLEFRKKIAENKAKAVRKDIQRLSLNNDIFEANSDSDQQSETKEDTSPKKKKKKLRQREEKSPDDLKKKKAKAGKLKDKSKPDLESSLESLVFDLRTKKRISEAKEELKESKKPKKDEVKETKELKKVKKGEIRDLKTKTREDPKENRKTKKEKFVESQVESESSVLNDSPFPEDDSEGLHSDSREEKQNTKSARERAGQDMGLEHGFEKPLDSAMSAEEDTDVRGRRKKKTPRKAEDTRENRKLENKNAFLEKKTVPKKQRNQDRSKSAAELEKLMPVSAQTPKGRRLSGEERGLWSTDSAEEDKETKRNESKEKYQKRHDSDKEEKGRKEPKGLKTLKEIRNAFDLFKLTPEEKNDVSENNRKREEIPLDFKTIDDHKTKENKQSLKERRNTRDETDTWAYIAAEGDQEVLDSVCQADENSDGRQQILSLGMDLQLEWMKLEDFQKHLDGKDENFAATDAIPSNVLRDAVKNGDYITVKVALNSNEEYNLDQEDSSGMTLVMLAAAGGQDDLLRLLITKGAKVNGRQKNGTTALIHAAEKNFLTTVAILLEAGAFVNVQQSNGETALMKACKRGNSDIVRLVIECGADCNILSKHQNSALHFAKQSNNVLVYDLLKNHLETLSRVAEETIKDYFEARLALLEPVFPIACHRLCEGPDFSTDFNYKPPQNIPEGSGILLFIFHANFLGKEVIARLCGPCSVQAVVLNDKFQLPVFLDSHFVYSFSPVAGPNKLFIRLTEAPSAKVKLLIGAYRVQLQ
Chain of DNA polymerase III PolC-type (Bacillus subtilis (strain 168)) (P13267 whole entry, looked up): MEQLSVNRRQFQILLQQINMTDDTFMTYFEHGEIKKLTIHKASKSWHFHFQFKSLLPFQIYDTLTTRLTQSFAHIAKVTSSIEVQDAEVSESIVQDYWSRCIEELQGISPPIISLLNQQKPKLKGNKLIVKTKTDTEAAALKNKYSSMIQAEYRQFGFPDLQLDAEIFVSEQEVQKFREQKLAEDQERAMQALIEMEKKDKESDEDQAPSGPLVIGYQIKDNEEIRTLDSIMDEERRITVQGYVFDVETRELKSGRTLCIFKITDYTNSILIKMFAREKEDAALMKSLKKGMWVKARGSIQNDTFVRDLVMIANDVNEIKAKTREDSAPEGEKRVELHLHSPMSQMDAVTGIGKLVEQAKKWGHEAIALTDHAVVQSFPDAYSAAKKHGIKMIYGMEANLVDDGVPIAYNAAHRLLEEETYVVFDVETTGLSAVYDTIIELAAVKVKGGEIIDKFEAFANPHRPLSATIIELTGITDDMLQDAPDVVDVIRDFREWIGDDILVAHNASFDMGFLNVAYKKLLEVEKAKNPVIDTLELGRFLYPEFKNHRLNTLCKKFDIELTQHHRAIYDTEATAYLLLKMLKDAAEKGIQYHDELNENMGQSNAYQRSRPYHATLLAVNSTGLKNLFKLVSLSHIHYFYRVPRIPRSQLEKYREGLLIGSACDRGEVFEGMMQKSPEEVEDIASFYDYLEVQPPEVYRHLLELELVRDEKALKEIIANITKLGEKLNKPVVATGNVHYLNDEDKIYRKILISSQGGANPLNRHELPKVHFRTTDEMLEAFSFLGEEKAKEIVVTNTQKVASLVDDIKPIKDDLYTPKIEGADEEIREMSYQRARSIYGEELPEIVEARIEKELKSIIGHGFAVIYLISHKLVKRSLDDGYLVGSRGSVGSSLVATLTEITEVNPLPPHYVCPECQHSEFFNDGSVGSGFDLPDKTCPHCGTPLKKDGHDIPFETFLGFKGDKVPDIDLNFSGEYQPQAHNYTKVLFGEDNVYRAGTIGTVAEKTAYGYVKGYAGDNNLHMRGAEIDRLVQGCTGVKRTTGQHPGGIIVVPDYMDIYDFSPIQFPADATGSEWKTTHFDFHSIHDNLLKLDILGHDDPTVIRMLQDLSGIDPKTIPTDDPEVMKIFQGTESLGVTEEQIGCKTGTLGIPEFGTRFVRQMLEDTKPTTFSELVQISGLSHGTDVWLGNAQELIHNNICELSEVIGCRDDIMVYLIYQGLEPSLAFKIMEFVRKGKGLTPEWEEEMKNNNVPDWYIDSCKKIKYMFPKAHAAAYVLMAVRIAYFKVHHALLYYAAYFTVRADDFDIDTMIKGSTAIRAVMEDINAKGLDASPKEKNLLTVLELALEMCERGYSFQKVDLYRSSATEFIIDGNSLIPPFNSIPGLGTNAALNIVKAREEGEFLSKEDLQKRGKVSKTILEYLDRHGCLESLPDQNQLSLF
Chain of Methanococcus maripaludis chaperonin (MmCpn) (Q6LX38 1-543): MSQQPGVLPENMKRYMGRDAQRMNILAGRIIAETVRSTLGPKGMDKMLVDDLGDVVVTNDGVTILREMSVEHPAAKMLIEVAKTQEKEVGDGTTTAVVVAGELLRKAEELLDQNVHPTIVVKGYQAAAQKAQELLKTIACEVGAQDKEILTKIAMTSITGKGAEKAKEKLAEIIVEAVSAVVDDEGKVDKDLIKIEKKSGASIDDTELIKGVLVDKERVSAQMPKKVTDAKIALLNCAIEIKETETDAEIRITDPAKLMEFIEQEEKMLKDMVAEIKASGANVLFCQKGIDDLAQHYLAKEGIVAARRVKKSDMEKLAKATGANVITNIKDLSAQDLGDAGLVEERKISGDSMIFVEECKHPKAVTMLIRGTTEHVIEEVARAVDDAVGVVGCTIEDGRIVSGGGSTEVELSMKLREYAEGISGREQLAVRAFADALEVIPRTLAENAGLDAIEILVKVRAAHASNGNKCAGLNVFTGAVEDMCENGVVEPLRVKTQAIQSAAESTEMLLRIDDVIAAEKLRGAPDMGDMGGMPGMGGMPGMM
Chain of Tumor susceptibility gene 101 protein (Homo sapiens) (Q99816 whole entry, looked up, the tested form may be a part): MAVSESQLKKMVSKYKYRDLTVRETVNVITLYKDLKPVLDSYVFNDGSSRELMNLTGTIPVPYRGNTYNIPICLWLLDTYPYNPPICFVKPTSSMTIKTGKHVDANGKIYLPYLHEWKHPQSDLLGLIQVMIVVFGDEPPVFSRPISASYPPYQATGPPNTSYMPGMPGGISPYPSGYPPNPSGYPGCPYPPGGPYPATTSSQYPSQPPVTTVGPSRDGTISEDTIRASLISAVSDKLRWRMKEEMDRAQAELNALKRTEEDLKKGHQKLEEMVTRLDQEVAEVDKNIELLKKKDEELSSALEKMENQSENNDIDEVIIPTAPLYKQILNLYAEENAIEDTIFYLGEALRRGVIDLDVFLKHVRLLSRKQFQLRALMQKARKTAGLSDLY
Chain of Chromobox protein homolog 1 (Homo sapiens) (P83916 whole entry, looked up): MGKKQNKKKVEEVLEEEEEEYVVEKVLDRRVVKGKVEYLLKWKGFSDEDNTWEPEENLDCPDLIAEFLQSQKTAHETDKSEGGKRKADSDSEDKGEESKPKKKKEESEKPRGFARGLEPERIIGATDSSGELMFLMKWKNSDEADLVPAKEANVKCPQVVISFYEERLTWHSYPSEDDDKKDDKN

CN[C@H]1CC[C@@H](c2ccc(Cl)c(Cl)c2)c2ccccc21
outcome [1]: inactive | outcome [2]: inactive | outcome [3]: inactive | outcome [4]: inactive | outcome [5]: inactive | outcome [6]: inactive | outcome [7]: inactive | outcome [8]: inactive | outcome [9]: inactive | outcome [10]: inactive | outcome [11]: inactive | outcome [12]: inactive | Potency [13]: 11.2 µM (active) | outcome [14]: inactive | Potency [15]: 10 µM (active) | outcome [16]: inactive | outcome [17]: inactive

C=CCNC1=C2C[C@@H](C)C[C@H](OC)[C@H](O)[C@@H](C)/C=C(\C)[C@H](OC(N)=O)[C@@H](OC)/C=C\C=C(/C)C(=O)NC(=CC1=O)C2=O
outcome [16]: inactive

CCCOc1ccc2nc(NC(=O)OC)sc2c1
outcome [16]: inactive

NCCCC(=O)O
outcome [18]: inactive | outcome [19]: inactive | outcome [1]: inactive | outcome [2]: inactive | outcome [3]: inactive | outcome [4]: inactive | outcome [5]: inactive | outcome [6]: inactive | outcome [7]: inactive | outcome [8]: inactive | outcome [9]: inactive | outcome [10]: inactive | outcome [11]: inactive | outcome [20]: inactive | outcome [12]: inactive | Potency [13]: inactive | Potency [15]: inactive | outcome [17]: inactive

COC1C(OC(=O)/C=C/C=C/C=C/C=C/C(=O)O)CCC2(CO2)C1C1(C)OC1CC=C(C)C (stereo not drawn)
outcome [16]: inactive
